Test results published in PubChem BioAssay (NCATS).
Inconclusive results are not listed. Values without a mark were called inactive. Calls of active or inactive are those of the source. Calls come from the whole dose curve; as a rule, active = well fitted inhibition curve with a large enough effect; inconclusive = small, poorly fitted or top-dose-only effect; inactive = no such curve, though single readings can be large or run the other way.

experiment: qHTS Screen of the MIPE 4.0 Collection Against Ewings Sarcoma (TC71) (AID 1259253); conditions: TC71 Ewing sarcoma viability, CellTiter-Glo, 48 h; series mostly up to 45.8 µM; viability (% of DMSO): at the top concentration; note: nearly all actives have a fitted effect of over 40% in size;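 for viability (% of DMSO): 100% = DMSO-treated cells and 0% = medium-only wells without cells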
How it was run: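 After a 4 h attachment period in RPMI/5% FBS, cells were pin-dosed with test compounds; DMSO served as negative and 9.2 uM bortezomib (final) as positive control. Luminescent CellTiter-Glo signal at 48 h defined viability.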
Potency is the fitted concentration of half-maximal effect.

SMILES | Potency | viability (% of DMSO)
COc1ccc(-c2cc3nccn3c(Nc3ncccc3C(N)=O)n2)cc1OC | 2.64 µM (active) | 
CCNC(=O)[C@H]1O[C@@H](n2cnc3c(N)nc(NCCc4ccc(CCC(=O)O)cc4)nc32)[C@H](O)[C@H]1O |  | 111%
NC(=O)c1noc([C@H](CCCC2CCCCC2)CC(=O)NO)n1 | 26.4 µM (active) | 
NS(=O)(=O)c1ccc(Nc2nc(OCC3CCCCC3)c3[nH]cnc3n2)cc1 | 14.8 µM (active) | 
